Test results from PubChem BioAssay.
The source made the active and inactive calls. Unless noted, the rule behind the calls is not given here.

Legend:
[1] = HepG2 liver cancer cell viability effects, profiling panel, resazurin fluorescence, 24 h, PK04 Diversity Set (AID 1172); details: higher = more signal; note: test concentration not given here
[2] = basal S. cerevisiae growth modulation, no modifier, primary screen, OD600, strain BY4716, 24 h, basal condition (AID 1173); details: OD600, 24 h, higher = more signal, called active from +8 up or from −8 down
[3] = MM1S myeloma cell viability, profiling panel, resazurin fluorescence, basal, 24 h, PK04 Diversity Set (AID 1174); details: higher = more signal, called active from +8 up or from −8 down;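 note: MM1S multiple myeloma cell line; test concentration not given here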
[4] = molecular target: Dihydroorotate dehydrogenase (quinone), mitochondrial (Plasmodium falciparum (isolate 3D7)) (UniProt Q08210); experiment: PfDHODH enzyme inhibitors, primary screen, biochemical, C-terminal His tag, absorbance 600 nm (AID 1175); details: DCIP absorbance 600 nm, higher = more signal, called active from +8 up or from −8 down;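 note: recombinant parasite enzyme with a five histidine tag at its C terminus; test concentration not given here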
Chain of Dihydroorotate dehydrogenase (quinone), mitochondrial (Plasmodium falciparum (isolate 3D7)) (Q08210 whole entry, looked up): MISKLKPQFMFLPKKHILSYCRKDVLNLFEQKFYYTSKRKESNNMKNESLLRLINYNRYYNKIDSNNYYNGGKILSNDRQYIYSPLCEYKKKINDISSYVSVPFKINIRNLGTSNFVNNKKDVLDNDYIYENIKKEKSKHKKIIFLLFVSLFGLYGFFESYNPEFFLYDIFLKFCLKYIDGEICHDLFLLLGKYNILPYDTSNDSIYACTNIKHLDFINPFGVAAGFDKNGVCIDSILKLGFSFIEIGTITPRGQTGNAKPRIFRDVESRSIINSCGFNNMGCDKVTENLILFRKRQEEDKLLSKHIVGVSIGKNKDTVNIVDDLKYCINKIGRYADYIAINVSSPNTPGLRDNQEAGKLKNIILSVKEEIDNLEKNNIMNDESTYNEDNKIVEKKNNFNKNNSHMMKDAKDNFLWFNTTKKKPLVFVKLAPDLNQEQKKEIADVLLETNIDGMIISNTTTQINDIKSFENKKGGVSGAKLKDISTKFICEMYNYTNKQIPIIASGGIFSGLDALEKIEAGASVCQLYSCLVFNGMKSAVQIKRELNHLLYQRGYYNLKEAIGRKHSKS

[5] = P. aeruginosa biofilm formation inhibitors, primary screen, strain PAO1, LB-PBS medium, absorbance 600 nm (AID 1176); note: test concentration not given here; details: P. aeruginosa PAO1 growth/biofilm, A600, 12 h; higher = more signal
[6] = S. cerevisiae RM11-1a growth modifiers, primary screen, strain RM11-1a, OD600, basal, 24 h (AID 1177); details: OD600, 24 h, higher = more signal, called active from +8 up or from −8 down;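 note: cultures grown under basal conditions with no added stressor; test concentration not given here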
[7] = E. coli acrAB mutant growth effects, primary screen, E. coli filamentation inducers, strain DRC39, OD650, 24 h (AID 1178); details: higher = more signal, called active from +8 up or from −8 down;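 note: growth measured as culture turbidity by optical density at 650 nm; test concentration not given here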
[8] = E. coli acrAB mutant growth effects, primary screen, E. coli filamentation inducers, strain DRC39, OD650, 48 h (AID 1179);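 note: screen aims at cell division blockers that make cells filament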; details: E. coli DRC39 delta-acrAB growth, higher = more signal, called active from +8 up or from −8 down
[9] = RPMI8226 myeloma cell viability, profiling panel, resazurin fluorescence, basal, 24 h, PK04 Diversity Set (AID 1180); details: higher = more signal;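 note: RPMI8826 multiple myeloma cell line at 5000 cells per well; test concentration not given here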
[10] = molecular target: E3 ubiquitin-protein ligase XIAP (Homo sapiens) (UniProt P98170); experiment: XIAP binders, primary screen, biophysical, small-molecule microarray, fluorescence 635 nm (AID 1181); details: small-molecule microarray binding, higher = more signal;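 note: score merges 667 nm emission and signal to noise over triplicate slides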
Chain of E3 ubiquitin-protein ligase XIAP (Homo sapiens) (P98170 whole entry, looked up): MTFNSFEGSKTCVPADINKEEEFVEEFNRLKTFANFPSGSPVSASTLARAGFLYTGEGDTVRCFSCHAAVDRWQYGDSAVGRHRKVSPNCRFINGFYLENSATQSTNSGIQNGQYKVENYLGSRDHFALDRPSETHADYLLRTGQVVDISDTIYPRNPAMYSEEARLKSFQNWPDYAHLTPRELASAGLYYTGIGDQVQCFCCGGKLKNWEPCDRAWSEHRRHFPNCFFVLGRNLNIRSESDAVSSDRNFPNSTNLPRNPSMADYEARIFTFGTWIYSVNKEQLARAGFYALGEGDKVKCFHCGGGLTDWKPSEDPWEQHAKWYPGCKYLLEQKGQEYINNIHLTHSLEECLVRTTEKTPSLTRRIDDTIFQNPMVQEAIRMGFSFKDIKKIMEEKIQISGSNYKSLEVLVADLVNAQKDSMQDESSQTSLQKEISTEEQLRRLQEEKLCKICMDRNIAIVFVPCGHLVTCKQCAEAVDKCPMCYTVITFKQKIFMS

| SMILES | z-score [1] | z-score [2] | z-score [3] | composite z-score [4] | z-score [5] | z-score [6] | z-score [7] | z-score [8] | z-score [9] | composite z-score [10] |
| --- | --- | --- | --- | --- | --- | --- | --- | --- | --- | --- |
| CCc1cc2c(nc1CC)CCN(CCC(C)=NOC[C@@H](O)COCc1ccco1)C2 | -0.596 | -1.12 (inactive) | -0.24 (inactive) | -0.127 (inactive) | -0.0174 (inactive) | -0.727 (inactive) | 0.377 (inactive) | 0.389 (inactive) | -0.0388 | 0.183 |
| COC(=O)C1=C(C)[C@@H](O)[C@@H](C)[C@H](c2c(OC)c(OC)c(C)c(OC)c2OC)O1 | -0.359 | -0.195 (inactive) | -0.46 (inactive) | -0.218 (inactive) | 0.368 (inactive) | 0.0467 (inactive) | 0.0595 (inactive) | -0.0569 (inactive) | -0.529 | 0.0101 |
| COCCOC(=O)N1C(=O)[C@@]2(c3cc(C#CCNC(N)=O)ccc31)[C@H](c1ccc(O)cc1)N1[C@H](c3ccccc3)[C@H](c3ccccc3)OC(=O)[C@H]1[C@@H]2C(=O)N1CCCCCCC1 | -0.0455 | 1.01 (inactive) | -0.172 (inactive) | 0.0489 (inactive) | 0.553 (inactive) | 0.517 (inactive) | 0.474 (inactive) | -0.188 (inactive) | -0.336 | -0.212 |
| Cc1ccc(C2CC=C(C(=O)O)CN2S(=O)(=O)c2ccc(C)cc2)cc1 (stereo not given) | -0.719 | -0.0489 (inactive) | -0.955 (inactive) | 1.23 (inactive) | 0.396 (inactive) | 0.603 (inactive) | -0.799 (inactive) | -1.52 (inactive) | -1.54 | -0.102 |
| COc1cccc([C@H]2Oc3ccc(OC)cc3C(=NO[C@H](C)c3cn([C@@H]4COC[C@H]4O)nn3)[C@@H]2O)c1 | -0.859 | -0.117 (inactive) | 0.0029 (inactive) | -2.1 (inactive) | -0.409 (inactive) | -0.761 (inactive) | -0.537 (inactive) | -2.22 (inactive) | -0.238 | 0.0264 |
| CN(C)CCCNC(=O)[C@@H]1c2ccccc2C(=O)N(Cc2cc(F)cc(C(F)(F)F)c2)[C@H]1c1ccc(CO)cc1 | 0.0356 | -0.473 (inactive) | -0.62 (inactive) | 0.0999 (inactive) | 0.348 (inactive) | 0.0333 (inactive) | -0.0392 (inactive) | -0.578 (inactive) | -0.359 | -0.0172 |
| CO[C@H]1COC(=O)[C@H](C)COC(=O)CC=C[C@@H](C)[C@H](OC)COC(=O)CC=C[C@@H]1C | -0.194 | -0.754 (inactive) | -0.152 (inactive) | -0.365 (inactive) | -0.167 (inactive) | -0.192 (inactive) | 0.778 (inactive) | 0.804 (inactive) | 0.129 | -0.0117 |
| O=C1[C@H]2[C@H]3[C@H](O)[C@H](O)CC(=NO[C@@H]4O[C@H](CO)[C@@H](O)[C@H](O)[C@H]4O)[C@@H]3CC[C@H]2C(=O)N1c1ccc(F)cc1F | 0.662 | -0.767 (inactive) | 0.412 (inactive) | -1.39 (inactive) | -0.118 (inactive) | -0.815 (inactive) | 0.789 (inactive) | 0.391 (inactive) | 0.741 | -0.313 |
| CC(C)(C)N1CC=CC23O[C@@H]4C=CCCOC(=O)C4[C@H]2C(=O)N(CCCCCO)[C@@H]3C1=O (stereo not given in full) | -0.214 | -0.312 (inactive) | 0.287 (inactive) | -0.16 (inactive) | -0.36 (inactive) | 0.449 (inactive) | 0.251 (inactive) | 0.762 (inactive) | 0.384 | 0.329 |
| C[C@@H]1C=CCC(=O)OC[C@H](C)C(=O)OC[C@H]2O[C@H]1C=C[C@H]2O | 0.0061 | -0.368 (inactive) | 0.313 (inactive) | 0.603 (inactive) | -0.814 (inactive) | 1.14 (inactive) | 0.0992 (inactive) | -0.249 (inactive) | 0.52 | -0.379 |
| CCc1cc2c(nc1CC)CCN(CCC(C)=NO[C@@H](C)c1cc(-c3c(C)cc(C)cc3C)no1)C2 | -0.0169 | -2.75 (inactive) | -0.433 (inactive) | -0.0406 (inactive) | 0.903 (inactive) | 0.526 (inactive) | 0.416 (inactive) | 0.566 (inactive) | 0.374 | 0.19 |
| CC(C)CON=C1C[C@@H](O)[C@@H](O)[C@@H]2[C@@H]3C(=O)N(Cc4ccccc4)C(=O)[C@@H]3CC[C@@H]12 | 0.854 | -0.608 (inactive) | 0.334 (inactive) | -0.282 (inactive) | -0.495 (inactive) | 0.407 (inactive) | 0.426 (inactive) | 0.918 (inactive) | 0.731 | -0.242 |
| COC(=O)[C@H](C)NC(=O)CCC1CC(OC(=O)NCCc2ccc(F)cc2)CC2(CCCC(COC(=O)NCCc3ccc(Cl)cc3)O2)O1 (stereo not given in full) | 0.315 | 0.592 (inactive) | 0.349 (inactive) | -0.532 (inactive) | 0.45 (inactive) | 0.825 (inactive) | 0.718 (inactive) | 0.942 (inactive) | 0.761 | -0.0918 |
| O=C1C2C=CC(C(O)c3ccc([N+](=O)[O-])cc3)N(Nc3ccc([N+](=O)[O-])cc3)C2C(=O)N1c1ccccc1 (stereo not given) | -0.686 | 1.61 (inactive) | -0.858 (inactive) | 1.2 (inactive) | 1.64 (inactive) | 1.44 (inactive) | -1.3 (inactive) | -1.09 (inactive) | -0.823 | 0.23 |
| Cc1ccc(S[C@]2(C(=O)NCC(F)(F)F)CC(=O)N(Cc3ccccc3Cl)[C@@H]2c2ccc(CO)cc2I)cc1 | 0.305 | -3.36 (inactive) | -3.29 (inactive) | -0.148 (inactive) | 0.0214 (inactive) | -0.54 (inactive) | 0.357 (inactive) | 0.465 (inactive) | -2.02 | 0.0256 |
| C=CCOC(=O)[C@H]1[C@@H]2C(=O)O[C@@H](c3ccccc3)[C@@H](c3ccccc3)N2[C@@H](c2ccc(OCCOC(=O)[C@H]3C[C@H]4C(=O)N[C@@H](Cc5ccccc5)C(=O)N4[C@H]3c3ccc(O)cc3)cc2)[C@]12C(=O)Nc1ccccc12 | 0.696 | 1.32 (inactive) | 1.17 (inactive) | -0.869 (inactive) | 2.64 (inactive) | 1.71 (inactive) | -0.38 (inactive) | 0.124 (inactive) | 1.74 | 0.0015 |
| O=C1C2=CC[C@H]3C(=O)N(Cc4ccc5c(c4)OCO5)C(=O)[C@H]3[C@H]2[C@H](O)[C@@H]2O[C@H]12 | -0.522 | -0.105 (inactive) | -0.677 (inactive) | -0.907 (inactive) | 0.0578 (inactive) | -0.491 (inactive) | 0.166 (inactive) | 0.0632 (inactive) | -1.49 | -0.381 |
| CCOC(=O)[C@H](CC(C)C)NC(=O)CCC1CC(OC(=O)NCc2cccc3ccccc23)CC2(CCCC(COC(=O)NCCc3ccccc3OC)O2)O1 (stereo not given in full) | 0.563 | -0.581 (inactive) | 0.072 (inactive) | -0.987 (inactive) | 0.684 (inactive) | -0.0922 (inactive) | -0.436 (inactive) | -0.141 (inactive) | -0.31 | -0.134 |
| O=C1C[C@@H](O)[C@@H](O)[C@@H]2[C@@H]3C(=O)N(C4CCCCC4)C(=O)[C@@H]3CC[C@H]12 | 0.513 | 0.44 (inactive) | -0.122 (inactive) | 0.349 (inactive) | -0.319 (inactive) | -0.247 (inactive) | -0.0543 (inactive) | -0.292 (inactive) | 0.288 | -0.0454 |
| CC(=O)OC[C@H]1O[C@H](CCON=C(C)CCC(=O)OC[C@H]2O[C@H](C#Cc3ccccc3)C=C[C@@H]2Oc2ccc(C)cc2)C=C[C@@H]1OC(C)=O | -0.508 | 0.511 (inactive) | -0.795 (inactive) | -0.84 (inactive) | 0.405 (inactive) | 0.661 (inactive) | 0.674 (inactive) | 0.59 (inactive) | -0.31 | -0.241 |
| O=C1C[C@@H](O)[C@@H](O)[C@@H]2[C@@H]3C(=O)N(c4ccc(F)cc4F)C(=O)[C@@H]3CC[C@@H]12 | 0.685 | 0.461 (inactive) | 0.491 (inactive) | 0.374 (inactive) | -0.626 (inactive) | -0.584 (inactive) | -0.385 (inactive) | -0.302 (inactive) | 0.481 | -0.0735 |
| CCOC(=O)C1=CCC(c2cc3ccccc3[nH]2)NC1 (stereo not given) | -0.309 | -3.2 (inactive) | -0.79 (inactive) | -0.0148 (inactive) | 0.0083 (inactive) | -0.194 (inactive) | -0.303 (inactive) | -0.391 (inactive) | -0.613 | 0.0418 |
| COC(=O)[C@H](C)NC(=O)CCC1CC(OC(=O)NCc2cccc3ccccc23)CC2(CCCC(COC(=O)NCC3CCCCC3)O2)O1 (stereo not given in full) | 1.14 | -0.201 (inactive) | 0.486 (inactive) | -0.533 (inactive) | -0.127 (inactive) | 0.617 (inactive) | 0.0476 (inactive) | -0.399 (inactive) | 1.23 | -0.02 |
